Cycloheximide cs: counter-screen hit for Shiga toxin inhibitors, cycloheximide; cell reporter, cycloheximide protein synthesis inhibition counterscreen; max response, %; hit rate 12% among 300,000; in the data active = max response mostly above about 13%, no sharp cut-off; inactive = mostly below about 14%; also: read at 38.3 µM for the half of the compounds with a filed dose; 0% is about no effect
LmPK inh: inhibitors of Leishmania mexicana pyruvate kinase | hit rate 0.37% among 290,000 | Q27686 | purified LmPK, Kinase-Glo ATP luminescence, 1 h | Potency, µM (top dose mostly 57.5 µM), for inactives: top-dose activity change, negative = inhibition, hits mostly inhibitors; also: potency is read from the fitted curve at half-maximal effect; % is scaled to controls: 0 for no effect and ±100 for the full control effect
Target sequence (Q27686 whole entry, looked up): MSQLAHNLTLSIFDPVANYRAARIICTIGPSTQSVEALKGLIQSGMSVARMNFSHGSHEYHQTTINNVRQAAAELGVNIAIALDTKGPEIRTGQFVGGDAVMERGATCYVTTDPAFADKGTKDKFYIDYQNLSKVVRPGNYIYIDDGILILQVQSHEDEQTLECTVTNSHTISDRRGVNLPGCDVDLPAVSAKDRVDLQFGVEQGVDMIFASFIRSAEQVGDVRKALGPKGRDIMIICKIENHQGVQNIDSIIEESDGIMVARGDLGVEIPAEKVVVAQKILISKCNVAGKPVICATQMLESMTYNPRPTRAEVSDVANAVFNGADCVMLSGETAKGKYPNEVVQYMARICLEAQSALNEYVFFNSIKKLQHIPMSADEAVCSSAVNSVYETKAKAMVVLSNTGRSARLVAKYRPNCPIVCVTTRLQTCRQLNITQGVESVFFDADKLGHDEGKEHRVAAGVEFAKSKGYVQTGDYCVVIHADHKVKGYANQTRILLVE
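Screened at intermediate enzyme activity to detect both inhibitors and activators: LmPK at 0.1 nM, with a 0.5 nM enzyme column as activation reference. PEP 0.5 mM, ADP 0.1 mM; ATP detected by luminescence after 1 h.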
Tb PYK inh: blocks Trypanosoma brucei pyruvate kinase. TbPYK enzyme, Kinase-Glo Plus ATP luminescence, 45 min. Potency, µM (highest dose often 76.8 µM), inactives show at the highest dose activity, negative = inhibition, most hits filed as inhibitors. hit rate 0.12% among 410,000. AID 624173; also: potency is read from the fitted curve at half-maximal effect; % is scaled to controls: 0 for no effect and ±100 for the full control effect; nearly all actives have a fitted effect of over 50% in size
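Activity of T. brucei pyruvate kinase was followed by Kinase-Glo Plus luminescence after the enzyme reacted 45 min at room temperature with 130 uM ADP (final) and substrate. Test compounds were added before ADP at multiple concentrations.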
Shiga toxin inh: blocks Shiga toxin action in Vero cells. inhibition, % at 38.7 µM. hit rate 9.2% among 290,000. Vero cells, Shiga toxin protein synthesis inhibition reporter; in the data active = inhibition mostly above about 28%, no sharp cut-off; inactive = mostly below about 43%; also: 0% is about no effect
Sm TGR block: S. mansoni TGR enzyme inhibition. Q962Y6. purified TGR, DTNB reduction, TNB absorbance 405 nm. Potency, µM (top dose mostly 114 µM), for the others: top-dose activity change, negative = inhibition, hits mostly inhibitors. hit rate 3% among 360,000. AID 485364; also: potency is read from the fitted curve at half-maximal effect; % is scaled to controls: 0 for no effect and ±100 for the full control effect; nearly all actives have a fitted effect of over 60% in size
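First, TGR (20 nM dispensed) and NADPH were mixed with compound. Second, a 15 min room-temperature incubation followed. Third, further NADPH and then DTNB were added to start the reaction. Finally, TNB absorbance was monitored kinetically.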
Giardia FBPA inh: Giardia lamblia aldolase inhibition | A8B2U2 | purified Giardia FBPA | Potency, µM (top dose mostly 59.6 µM), inactives show top-dose activity, negative = inhibition, actives largely listed as inhibitors | hit rate 0.71% among 290,000 | AID 2451; also: potency is read from the fitted curve at half-maximal effect; % is scaled to controls: 0 for no effect and ±100 for the full control effect; nearly all actives have a fitted effect of over 55% in size
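Giardia FBPA (40 nM reagent) was preincubated 10 min at RT with compound (up to 57.5 uM final), then substrate plus GAPDH/TPI/NAD/arsenate coupling system with diaphorase/resazurin was added; resorufin fluorescence (525/598 nm) was read after 20 min.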
An asterisk follows results filed as active; i = inactive; u = inconclusive; x = no result given; + = active, no number; ! = a repeat was not active. Shown is part of a subset that was picked to be rich in hits. Unless noted, calls follow the shape of the dose curve; as a rule, active = well fitted curve in the direction sought with a large enough effect; inconclusive = small, poorly fitted or top-dose-only effect, or another doubt; inactive = no such curve, though single readings can be large; an effect the other way counts as inactive or inconclusive.

SMILES | Cycloheximide cs | LmPK inh | Tb PYK inh | Shiga toxin inh | Sm TGR block | Giardia FBPA inh
C[C@H](NC(=O)[C@@H]1CCCN1C(=O)OC(C)(C)C)c1ccccc1 | x | x | 2% | x | x | x
Cc1cccc(N=Cc2[nH]c3ccc(Br)c(Cl)c3c2O)c1 | 15 | -5% | -10% | 63* | u | u
Cc1ccc(Cn2cc(C=O)c(-c3ccc(F)cc3)n2)cc1 | 23* | 4% | -9% | 31* | 2% | 9%
COc1cccc(NC(=O)CN(C)CC(=O)Nc2ccc(C)c(S(=O)(=O)N3CCOCC3)c2)c1 | x | x | 5% | x | x | x
CCCC1CCC(c2nc(-c3cccnc3)no2)CC1 (stereo not drawn) | 62* | -2% | 0% | 45 | -7% | -10%
CC(C)N(Cc1ccccc1)C(=O)c1nc(-c2ccc(Cl)cc2)n2c1CCCCC2 | x | x | 1% | x | -6% | x
O=C1C(Cl)=C(N2CCN(Cc3ccccc3)CC2)C(=O)N1Cc1ccccc1 | 1 | -1% | 1% | -13 | 1% | -7%
COc1ccc(C2NN=C(c3c[nH]c4ccccc34)C2O)cc1 (stereo not drawn) | 36* | -7% | -20% | 38* | u | 2%
CCNc1nc(-c2cc(C)n(Cc3ccco3)c2C)cs1 | 53* | 16% | -8% | 104* | -15% | u
CCCCNc1nc2c(c(=O)n(Cc3ccc(Cl)cc3)c(=O)n2C)n1C | x | x | 1% | x | 15% | x
Cc1ccc2nc3sc(=O)sc3nc2c1 | 6 | x | x | 14 | x | u
CCN(CC)c1cc(-c2ccccc2)ncn1 | 9 | 2% | 4% | -1 | -15% | -21%
COc1ccc(-c2cc(C(=O)Nc3cccc(C(C)=O)c3)no2)cc1 | 7 | -1% | 3% | -6 | 0% | 0%
CNS(=O)(=O)c1cccc(C(=O)OCC(=O)Nc2sc3c(c2C#N)CCCCC3)c1 | 26* | 1% | -3% | 44* | -4% | 1%
O=C(COC(=O)COc1ccccc1F)NCCc1ccc(F)cc1 | x | x | 0% | x | -1% | x
O=C(OCc1nc2ccc(Cl)cc2n1CCO)c1ccccc1 | -2 | 2% | -12% | -5 | 18µM* | -7%
CCOc1ccccc1C(=O)N1CCc2cc(OC)c(OC)cc2C1COc1ccc2c(C)cc(=O)oc2c1 (stereo not drawn) | x | x | -5% | x | -2% | x
Cc1ccsc1C(=O)N1CCC1(C)C(=O)NCC(C)(C)C (stereo not drawn) | x | x | 2% | x | x | x
CCc1ccc(OC(=O)Nc2ccccc2)cc1 | 13* | -6% | 3% | 13 | 2% | 1%
COc1ccc(C2/C=C\CN(S(=O)(=O)c3ccc(-c4ccccc4)cc3)CC(=O)N2Cc2ccc(F)cc2)cc1 (stereo not drawn) | 36 | 0% | 1% | 68*! | 10% | 0%
OC[C@@H]1CCCN1Cc1nc(-c2cccs2)no1 | 19* | 7% | -8% | 51* | -30% | -2%
CCC(=O)n1nc(-c2ccc(Cl)cc2)nc1SC | 32* | -1% | -22% | 68* | -16% | -2%
CCN(C(=S)Nc1ccc(C(C)=O)cc1)C1CCCCC1 | 17 | 7% | 3% | 33 | -26% | -6%
Cc1ccc(OCCOCCOc2cccc3cccnc23)c(Br)c1 | -1 | -2% | 0% | 9 | 2% | -3%
COc1ccc(Oc2c(C)oc3cc(OC(=O)N(C)C)ccc3c2=O)cc1 | 7 | 0% | -4% | 24 | 22µM* | 9%
SMILES | Cycloheximide cs | LmPK inh | Tb PYK inh | Shiga toxin inh | Sm TGR block | Giardia FBPA inh
COc1ccc(CN(C)Cc2c(O)ccc3cc(Br)ccc23)cc1OC | -5 | 4% | -2% | -8 | 8.9µM* | -10%
Cc1nnc(N/N=C\c2ccc(-c3ccccc3[N+](=O)[O-])o2)n1N | 9 | -1% | -2% | 15 | -9% | 1.8µM*
COc1cccc(C2=NOC(C(=O)Nc3ccc(OC)c(OC)c3)C2)c1 (stereo not drawn) | 17* | -1% | -2% | 7 | 3% | -10%
COC(=O)c1ccc(-c2ccc(/C=N/N3C(=O)C4C5C=CC(CC5)C4C3=O)o2)cc1 (stereo not drawn) | 35* | 4% | 4% | 37 | x | -1%
CCCC1NC(C(=O)O)Cc2c1[nH]c1ccccc21 (stereo not drawn) | -3 | -6% | 3% | -20 | 45µM* | -23%
NC(=O)c1ccccc1N/C=C/C(=O)c1ccc(F)cc1 | 56* | 8.9µM* | -15% | 98* | -22% | -7%
Cn1c(=O)n(CCCO)c(=O)c2c1nc1n2CCCN1Cc1ccccc1 | -1 | 2% | 0% | -2 | -26% | -4%
C[C@H](NC(=O)c1ccccc1)C(=O)N1CCN(Cc2ccc3c(c2)OCO3)CC1 | x | x | -8% | x | x | x
Cc1cccc(OCCn2c(SCC(=O)O)nc3ccccc32)c1 | x | x | -28% | x | -1% | x
Cc1sc2ncnc(Nc3ccc(O)cc3)c2c1C | 6 | -4% | -2% | 10 | 8% | -12%
COc1ccc(-c2nnn(CC(=O)c3ccc4c(c3)OCCO4)n2)cc1OC | 16* | 4% | 1% | 36 | 5% | 2%
C/C(=N\NC(=S)Nc1ccccc1C)C1Cc2ccccc2C(=O)O1 (stereo not drawn) | 40* | 2% | -8% | 46 | -29% | -25%
CCOc1ccc(C(=O)CSc2nnc(C3CC3)n2C)cc1 | 14* | 1% | -9% | 37* | 0% | 2%
CC1CCc2c(sc(NC(=O)C3c4ccccc4Oc4ccccc43)c2C(N)=O)C1 (stereo not drawn) | -2 | 1% | -12% | -7 | -7% | 0%
COc1ccc(C2/C=C\CN(S(=O)(=O)c3ccc(C)cc3)[C@H](Cc3ccccc3)C(=O)N2Cc2ccc(F)cc2)cc1 (stereo partly drawn) | 10 | 3% | 2% | 16 | 28µM* | -5%
O=C(Nc1ccc(CN2CCOCC2)cc1)c1ccc(Br)cc1 | 17* | 3% | 3% | 31 | 0% | 12%
Cc1cc(=O)n(Cc2ccccc2)c(O)c1C#N | 1 | 0% | -8% | x | u | u
CN1CCc2c(C#N)c(N3CCCCC3)nc(N3CCOCC3)c2C1 | x | x | 2% | x | x | x
O=C(c1cnccn1)N1CCC2(CC1)CN(Cc1ccccc1)C2 | x | x | 0% | x | x | 5%
CC(C)Nc1nc(-c2ccncc2)nc(-c2ccccc2)c1C#N | -2 | -7% | 2% | 2 | 15% | 6%
O=C(Oc1ccc(-c2cnc3ccccc3n2)cc1)c1cccc([N+](=O)[O-])c1 | 26* | -3% | -10% | 41* | 4% | -3%
